Experimental data: PubChem BioAssay AID2013 (Sanford-Burnham Center for Chemical Genomics, 2009)
Values joined by “and” are separate entries in the source; they are usually repeats but may differ in a detail not shown here. Equal entries are not always repeated. Out of some 290,000 compounds screened, about 370 (0.13%) were called active. What follows is part of a selection rich in actives, with near analogues and random picks from the rest. Results with a measured potency or affinity are listed apart. Values without a mark were called inactive.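 The calls were made as follows: active = spots per cell inhibited over 60%, with over 100 cells counted and total cytoplasm intensity under 500,000; inconclusive = wells with under 100 cells, flagged as likely toxic; inactive = the rest.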

What follows are compounds tested against G-protein coupled receptor 55 (Homo sapiens) (UniProt Q9Y2T6) (assay: inhibition of LPI-stimulated GPR55 beta-arrestin translocation – imaging, U2OS, beta-arrestin-GFP, LPI agonist, primary screen (AID 2013;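 also: U2OS cells stably carrying GPR55 and arrestin-GFP stimulated by 5 µM LPI near EC80; imaged beta-arrestin-GFP aggregate spots per cell after agonist stimulation; plate controls were LPI-stimulated DMSO wells for no effect and DMSO wells without LPI for full effect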)). Conditions: LPI antagonism, at 10 µM, hits give high values.
G-protein coupled receptor 55 (Homo sapiens), sequence (Q9Y2T6 whole entry, looked up): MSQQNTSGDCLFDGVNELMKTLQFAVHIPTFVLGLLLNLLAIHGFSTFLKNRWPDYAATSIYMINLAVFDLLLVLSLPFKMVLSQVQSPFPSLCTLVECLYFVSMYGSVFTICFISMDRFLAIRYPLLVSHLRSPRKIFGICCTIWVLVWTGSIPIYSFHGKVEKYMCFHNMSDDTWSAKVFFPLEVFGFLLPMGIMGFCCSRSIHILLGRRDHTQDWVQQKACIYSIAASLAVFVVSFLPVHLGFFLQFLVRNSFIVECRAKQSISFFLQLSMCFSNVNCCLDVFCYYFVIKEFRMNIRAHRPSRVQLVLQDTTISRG

SMILES | inhibition
COc1ccc(C2C(C#N)=C(N)Oc3c2c(-c2ccccc2)nn3-c2ccccc2)c(OC)c1OC (configuration not stated) | 79.5%
COc1cc(-c2nn3c(-c4ccccc4)nnc3s2)cc(OC)c1OC | -5.2%
COc1ccc(C2c3sc(=O)[nH]c3SC3C4CCC(C4)C23)cc1 (configuration not stated) | 39.7%
Clc1ncnc2c1oc1ccccc12 | 26.5%
CN1C(=O)/C(=C\c2ccccc2OCc2ccccc2)SC1=S | -1.8%
CCOC(=O)c1c(CN(C)C)n(-c2ccc(C)cc2)c2cc(Br)c(O)cc12 | -0.7%
COc1ccc(-c2nn(-c3ccccc3)cc2/C=C2/SC(=S)N(CCC(=O)O)C2=O)cc1 | 2.4%
CCOC(=O)C1CCN(CC(=O)Nc2ccc(OC)c(Cl)c2)CC1 | 17.5%
CC(=O)NC1=NC(=O)/C(=C/c2cc(C)n(-c3cccc(C(=O)O)c3)c2C)S1 | -3.4%
C=CCNC(=O)C1CCC(=O)N1S(=O)(=O)c1ccc(C)cc1 (configuration not stated) | 9.3%
CC1=C(C(=O)OCc2ccccc2)C(c2ccc3ccccc3c2)NC(=O)N1CCCC(=O)O (configuration not stated) | 1.7%
CC(/C=C\c1cccnc1)=C/C(=O)O | 13.6% and 11.7%
N/C(=N\O)c1ccccc1N1CCCCC1 | -5%
CC1=NOC(=O)/C1=C/c1ccc(-c2ccc(Cl)cc2)o1 | 7.3%
Cc1oc(-c2cccc(Cl)c2)nc1CS(=O)(=O)CC(=O)NCCN1CCOCC1 | -0.5%
COc1ccc(Cc2nnc(-c3ccccc3)o2)cc1 | -5.3%
COC(=O)C1=C(C)N(Cc2ccccc2)C(=NCCc2ccccn2)N[C@H]1c1cccc(F)c1 | 38.8%
COc1ccc(N2CCN(C(=O)Cn3ncc4c([nH]c5ccccc54)c3=O)CC2)cc1 | -7%
OC(COc1cccc2ccccc12)CN1CCCC1 (configuration not stated) | -4.7%

SMILES | inhibition
COc1ccc(-c2cn[nH]c2-c2ccc(OCC(=O)NN)cc2O)cc1OC | -2.6%
Cc1ccc(C(=O)Nc2ccccc2N2CCCCC2)cc1 | 0.4%
O=C(CCCn1c(=S)[nH]c2ccc(Br)cc2c1=O)N1CCN(c2ccccn2)CC1 | 60.6% (active)
Cn1nc(C(=O)NCc2ccco2)c2ccccc2c1=O | -3.1%
O=C1Nc2ccccc2N(O)N1c1ccc(S(=O)(=O)N2CCCCCC2)cc1 | 7.8%
O=C(CCCn1c(=S)[nH]c2cc3c(cc2c1=O)OCO3)N1CCN(c2ccccn2)CC1 | 10.5%
COc1ccccc1C1C(C#N)=C(N)Oc2c1c(-c1ccccc1)nn2-c1ccccc1 (configuration not stated) | 96.3% (active)
COc1ccc(S(=O)(=O)N(CC(=O)NCc2ccncc2)c2cc(C)cc(C)c2)cc1OC | 14.3%
CCOC(=O)c1c(CN(C)C)n(-c2ccccc2)c2cc(Br)c(OC)cc12 | -15.4%
CCn1c(SCC(N)=O)nc2c(c1=O)C1(CCCC1)Cc1ccccc1-2 | 1.3%
O=C(NCc1ccc2c(c1)OCO2)Nc1ccc(Cl)cc1 | -2.2%
Cc1cccc(N=Nc2c(C)[nH]n(C(N)=S)c2=O)c1C | 10.8%
CCS(=O)(=O)c1ccc(-c2csc(-c3ccccc3)n2)c(Cl)c1Cl | 31.4%
CC(C)CCNc1c(-c2cccs2)nc2ccccn12 | 8.2%
Cc1ccc(NC2(C(F)(F)F)N=C(c3ccccc3)NC2=O)nc1 (configuration not stated) | 87% (active)
c1ccc(C(c2ccccn2)c2ccccn2)cc1 | 1.1%
O=C(NCCN1CCNC1=O)C1CCC(=O)N(Cc2cccc(C(F)(F)F)c2)C1 (configuration not stated) | -10.6%
N/C(Cc1cccs1)=N\OC(=O)COc1ccc(Cl)cc1Cl | -3.5%
Cc1ccc(C(=O)NC2CC(C)(C)NC(C)(C)C2)cc1Cl | -5.9%

SMILES | inhibition
Cc1ccc(NC(=S)NNC(=O)c2c([N+](=O)[O-])c(C)nn2C)cc1 | -1.6%
CCOC(=O)C(=O)c1cn(C2OCC(OC(C)=O)C(OC(C)=O)C2OC(C)=O)c2ccccc12 (configuration not stated) | 6.8%
COc1cccc(N(C(=O)c2cccs2)c2nc3ccccc3s2)c1 | 0.2%
O=C(O)CNS(=O)(=O)c1ccc(F)cc1 | 0.5%
CN(C)c1ccc(/C=C/c2ccc3ccccc3[n+]2C)cc1 | 5.6%
CCOC(=O)C1=NN(N=O)C2(CC(=O)N(c3cc(C)cc(C)c3)C2=O)C1 (configuration not stated) | 8.8%
CSc1c(CC(=O)Nc2ccccc2)n(C)c2ccccc12 | -1%
CCOc1ccc(C(=O)NC(=S)N(Cc2ccccc2)Cc2ccccc2)cc1 | 8.8%
CN(C)CCNC(=O)COc1ccc(C23CC4CC(CC(C4)C2)C3)cc1 | 33.6%
Cn1c(NC(=O)c2cc(-c3ccc4c(c3)OCO4)nc3ccccc23)cc(=O)n(C)c1=O | 9.3%
CN1C2CCC1/C(=C\c1ccccc1)C(=O)/C2=C\c1ccccc1 | 15.1%
N#Cc1c(Cl)nc(SCc2ccccc2)nc1-c1ccccc1 | -1.5%
COc1ccccc1OCC(=O)NCc1nc(-c2ccccc2)no1 | 4.4%
O=C(NC1CCCN(c2ccc(C(F)(F)F)cn2)C1)c1cc(Cl)ccc1F (configuration not stated) | 9.1%
Cc1ccc(C)c(-c2cc(C(=O)Nc3sc(C)c(C)c3C(N)=O)c3ccccc3n2)c1 | 18%
Cc1cc(C(F)(F)F)nc(-n2cc(-c3ccccc3)nn2)n1 | 7.4%
Cc1ccc(OC(=O)c2ccc(N3CCOCC3)c([N+](=O)[O-])c2)cc1 | 2.8%
C=CCN(C(=O)CNC(=O)c1ccco1)C(C(=O)NC1CCCCC1)c1ccc(OC)cc1 (configuration not stated) | -13.5%
O=C(OCn1ncc(Br)c(Br)c1=O)c1c(F)cccc1F | -5.4%
